Measured values from PubChem BioAssay AID720582 (The Scripps Research Institute Molecular Screening Center, 2013).
The whole screen tested about 370,000 compounds, of which about 2,300 (0.62%) were called active.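 The calls were made as follows: active = inhibition above a per-campaign cutoff equal to the mean of compounds falling between control-based bounds plus 3 SD (cut at about 20% in these data); inactive = the rest.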 The full list was thinned out, with actives kept by preference.

Target: Disintegrin and metalloproteinase domain-containing protein 10 (Homo sapiens) (UniProt O14672)
Sequence (O14672 214-748 limits assumed): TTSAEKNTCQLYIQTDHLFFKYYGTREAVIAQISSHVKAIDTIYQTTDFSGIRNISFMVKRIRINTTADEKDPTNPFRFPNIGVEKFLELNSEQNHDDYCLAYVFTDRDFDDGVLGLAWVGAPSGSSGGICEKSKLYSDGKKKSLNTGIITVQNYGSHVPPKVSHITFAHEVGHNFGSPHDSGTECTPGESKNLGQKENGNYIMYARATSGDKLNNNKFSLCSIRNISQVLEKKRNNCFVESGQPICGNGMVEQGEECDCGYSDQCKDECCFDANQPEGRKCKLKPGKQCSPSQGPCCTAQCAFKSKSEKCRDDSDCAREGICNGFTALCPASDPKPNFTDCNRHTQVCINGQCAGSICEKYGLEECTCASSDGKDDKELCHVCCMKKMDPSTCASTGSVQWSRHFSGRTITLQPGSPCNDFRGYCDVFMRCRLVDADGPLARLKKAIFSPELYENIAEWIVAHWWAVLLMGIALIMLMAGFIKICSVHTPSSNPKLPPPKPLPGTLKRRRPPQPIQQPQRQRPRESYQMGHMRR
Assay: human ADAM10 inhibitors, primary screen, biochemical, QFRET, HTS (AID 720582);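 also: 0% = DMSO wells while the 100% control is not disclosed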
Conditions: recombinant ADAM10, EDANS/DABCYL FRET peptide cleavage, 3 h; at 7 µM; active compounds read high

How did the inhibition turn out when `O=C(C(=O)N1CCC(CNS(=O)(=O)Cc2ccccc2)CC1)c1cc2ccccc2o1` was run?
The inhibition was 0.44% (inactive).

How did the inhibition turn out when `CC(C)CSc1nnc(-c2cccnc2)n1Cc1ccccc1` was run?
Its inhibition is -2.15% (inactive).

How did the inhibition turn out when `CNC(=O)C[C@H]1C(=O)N(c2ccc(OC)cc2)C[C@@H]1Cc1ccccc1` was run?
Its inhibition is -1.73% (inactive).

Which inhibition does the source give for `Cc1ccc(N(CC(=O)Nc2cc(C)cc(C)c2)S(=O)(=O)c2cccc3nonc23)cc1` here?
The inhibition was 14.3% (inactive).

For `COc1cc(C2CC(=O)N3CN(Cc4ccccc4)CSC3=C2C#N)ccc1OCc1ccccc1` (centres undefined), which inhibition is on record?
Its inhibition is 27.5% (active).

Which inhibition does the source give for `CCOC(=O)[C@@H]1[C@H]2COc3ccc(Br)cc3[C@H]2N2C(=O)N(c3ccc(C)cc3)C(=O)[C@@]12C` here?
The inhibition was 1.71% (inactive).

`COC(=O)[C@]12C[C@H](CC(=O)NCc3ccccc3)C(=O)N(Cc3ccccc3)C1=C[C@H](COCc1ccccc1)O[C@@H]2C` was tested. Which inhibition did it give?
Its inhibition is 6.96% (inactive).

For `Cc1ccc(OCc2nnc(SC/C=C/c3ccccc3)n2Cc2ccco2)cc1`, which inhibition is on record?
The inhibition was 21.3% (active).

How did the inhibition turn out when `CCOc1ccc(N(CC(=O)Nc2c(C)n(C)n(-c3ccccc3)c2=O)S(=O)(=O)c2ccc(Cl)s2)cc1` was run?
Its inhibition is 7.29% (inactive).

For `CCN(CC)c1ccc(/C=N/NC(=O)CNC(=O)c2cccs2)cc1`, which inhibition is on record?
Its inhibition is -246% (inactive).

Which inhibition does the source give for `O=C1CC[C@@]23CCCN2C(=O)CCC[C@H]3[C@H]1Cc1ccccc1` here?
Its inhibition is -4.62% (inactive).

How did the inhibition turn out when `COc1cc(/C=C/C(=O)n2cnc3ccccc32)cc(OC)c1OC` was run?
Its inhibition is -59.7% (inactive).

For `N/C(Cc1ccc([N+](=O)[O-])cc1)=N\OC(=O)C1CCCCC1`, which inhibition is on record?
The inhibition was -1.46% (inactive).

How did the inhibition turn out when `CCOC(=O)c1csc(NC(=O)C2CCCN(S(=O)(=O)c3ccc(Cl)s3)C2)n1` (centres undefined) was run?
The inhibition was 10% (inactive).

How did the inhibition turn out when `CC(C)(C)NC(=O)C(c1cccnc1)N(C(=O)c1cnco1)c1ccc(C(C)(C)C)cc1` (centres undefined) was run?
The inhibition was -5.34% (inactive).

Which inhibition does the source give for `COc1ccc(C(CCN(Cc2ccc(OC)c(OC)c2)C(=O)CCl)c2ccccc2)cc1` (centres undefined) here?
The inhibition was 28% (active).

How did the inhibition turn out when `COc1ccc(NC(=O)COC(=O)CNC(=O)C2CCCCC2)cc1` was run?
The inhibition was -0.81% (inactive).

`COc1ccc(NS(=O)(=O)c2ccc(C)c(C(=O)NNC(=O)c3csc(N4CCOCC4)n3)c2)cc1` was tested. Which inhibition did it give?
The inhibition was 26% (active).

`C[C@H]1[C@H](NC(=O)c2cccc(N(C)C)c2)CC[C@@]23CCCN2C(=O)CCC[C@@H]13` was tested. Which inhibition did it give?
The inhibition was -106% (inactive).

With `N#Cc1cccc(NC(=O)C2CCCN(C(=O)c3ccc(Cl)cc3)C2)c1` (centres undefined) as the compound, how does the inhibition read?
The inhibition was -3.16% (inactive).

For `COc1ccnc(NC(=S)N2CCN(c3ncc(C(F)(F)F)cc3Cl)CC2)c1`, which inhibition is on record?
Its inhibition is -1.47% (inactive).

Which inhibition does the source give for `Cc1cc(C(=O)NN=C/C=C/c2ccco2)n[nH]1` here?
Its inhibition is -13.7% (inactive).

How did the inhibition turn out when `COc1ccc(OCCCn2cccc2/C=C2/C(=N)N3OC(C)=CC3=NC2=O)cc1` was run?
The inhibition was 24.4% (active).

Which inhibition does the source give for `O=C(CC(O)(C(F)(F)F)C(F)(F)F)Nc1ccc(Cl)c(Cl)c1` here?
The inhibition was 23.7% (active).
